Data on 16 sequences can be found in the supplement of paper PMC10338343.

± gives the standard deviation. Where only a bound is given, the exact number is not on record here.

The subject of one experiment is MILI (PIWIL2) piRISC loaded with L1MC piRNA (26 nt). Nature of the experiment: pre-steady-state target cleavage rate (min^-1); guide: L1MC piRNA 5'p-UAACUAAAUACUAUGCAAGCUGUAGG; MIWI and MILI are mouse PIWI proteins and EfPiwi is from a freshwater sponge; tags in brackets are library labels; higher = faster piRNA-guided slicing of the target. To be noted: auxiliary factor: 500 nM mouse GTSF1. The procedure, abridged: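 A transcribed, DNA-blocked target RNA library (0.1 nM) and 1 nM active affinity-purified piRISC bearing one synthetic guide were incubated in HEPES–potassium acetate buffer at 33 °C for 0–8 or 0–960 min, either with or without 500 nM GTSF1 partner protein. Uncleaved targets were sequenced, normalised to depth and to weakly complementary targets, and pooled over three trials, with k3 capped at 0.0001 min^-1. The pre-steady-state cleavage rate was derived with a burst-and-steady-state fit.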
For UCCUGGAUGAGCUUGGAUACUAUUUAGUUA, the “pre-steady-state target cleavage rate” value stood at 0.00767 ± 0.0035.
Same read-out and setting: under UCCUGGAUGUGCUUGCAUAGUAAUAAGUUA stands 0.0448 ± 0.016.
On the same count and under the same terms, under UCCUCCUACAGCUUGCAAAGUAUUUACAAA stands 0.0935 ± 0.021; under UCCUGGAUGUGCUUGCAUAUAUUUAGUUA, 0.00444 ± 0.0037.
Same read-out and setting: for UCCUGCUAGUCCUUGCAUAGUAUUUAGUAA the value was 0.0749 ± 0.018; for UCCUGCUACAGCUACCAUAGUAUUUAGAAA, 0.0677 ± 0.021.
Consider UCCUGGAUGUCCUUCCAUAGUAUUUAGUUA, for which the “pre-steady-state target cleavage rate” value came out at 0.0223 ± 0.008.
On the same count and under the same terms, for UCCUGGAACAGCUAGCAUAGUAUUUACUUA the value was 0.0669 ± 0.016; for UCCUGGAUGUCGUUGCUUAGUAAUUAGUUA, 0.0131 ± 0.0058.
The same measure, in the same setting: under UCCUGGUACAGCUUGCAUAGUAUUUAGGUA stands 0.0562 ± 0.015; under UCCUGGAUGUGCUUGCAUAGUAAUUUGUUA, 0.0141 ± 0.0071.

The experiment is the same for the next values; noted with them: auxiliary factor: none (no GTSF1).
In the case of “UCCUGGAACAGCUUGCUAUCAUAAAUCAAA [g15:g23:cont:t1A]”, the “pre-steady-state target cleavage rate” value is less than 0.0001.
The same measure, in the same setting: under UCCUGGAUGUCGAAGCUUAGUAUUUUGUUA stands less than 0.0001.
Consider UCCUGGAUGUCGAACGUAUCUAUUCUAGUUA, for which the “pre-steady-state target cleavage rate” value is less than 0.0001.
Regarding UCCUGGAUGUCGAACCAUAGUUUUUAGUAA, the “pre-steady-state target cleavage rate” value was less than 0.0001.
For UCCUGGAUGUCGAACCAUUAGUAUUUAGUUA, the “pre-steady-state target cleavage rate” value was less than 0.0001.
